Activity calls are given as the source filed them. Entries that show only a call come without a potency. Calls come from the whole dose curve; as a rule, active = well fitted curve in the direction sought with a large enough effect in the repeat runs; inconclusive = weak or mixed curves; inactive = flat fitted curve, though single readings scatter.

The test in a line: qHTS assay to test for compound auto fluorescence at 590 nm (red) in HEK293 cells (AID 720679). The following applies: red autofluorescence 540/590 nm; series mostly up to 46 µM. Put shortly:
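HEK293 cells (2,000/well, medium with 10% dialyzed FBS) attached for 4-5 hr at 37C, received 23 nL compound and were incubated overnight at 37C, 5% CO2. Red fluorescence was then read at 540/590nm Ex/Em, referenced to Rose Bengal sodium.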
On the technique in general: qHTS replaces the single test concentration by a dilution series.
`CCC[C@@]1(CCc2ccccc2)CC(O)=C([C@H](CC)c2cccc(NS(=O)(=O)c3ccc(C(F)(F)F)cn3)c2)C(=O)O1`: the Potency entry was “inactive”.
For `CCCCCCC(=O)O[C@H]1CC[C@H]2[C@@H]3CCc4cc(O)ccc4[C@H]3CC[C@]12C` the value was “inactive”; for `CCC(=O)OCC(=O)[C@@]1(OC(=O)CC)[C@@H](C)C[C@H]2[C@@H]3CCC4=CC(=O)C=C[C@]4(C)[C@@]3(F)[C@@H](O)C[C@@]21C`, “inactive”.
As for `CCCC1([C@H](O)C/C=C/[C@H]2[C@H](O)CC(=O)[C@@H]2CCCCCCC(=O)OC)CCC1`, the Potency entry was “inactive”.
With `C=C1C(=C/C=C2\CCC[C@]3(C)[C@@H]([C@H](C)CCCC(C)(C)O)CC[C@@H]23)C[C@@H](O)C[C@@H]1O` the entry was “inactive”; with `CC[C@]1(O)CC2CN(CCc3c([nH]c4ccccc34)[C@@](C(=O)OC)(c3cc4c(cc3OC)N(C)[C@H]3[C@@](O)(C(N)=O)[C@H](O)[C@]5(CC)C=CCN6CC[C@]43[C@@H]65)C2)C1` (some centres undefined), “inactive”.
With `CCC(=O)NS(=O)(=O)c1ccc(-c2c(-c3ccccc3)noc2C)cc1`, the Potency entry is “inactive”.
With `O=C1NCCN1c1ncc([N+](=O)[O-])s1` the entry was “inactive”; with `CCC(=O)NCCC1CCc2ccc3c(c21)CCO3` (centres undefined), “inactive”.
For `CN1CCN(C2=Nc3ccccc3Cc3ccccc32)CC1` the value was “inactive”.
For `CCCCCCCCCCCCCCCC(=O)O[C@@H]1CC(C)=C(/C=C/C(C)=C/C=C/C(C)=C/C=C/C=C(C)/C=C/C=C(C)/C=C/C2=C(C)C[C@@H](OC(=O)CCCCCCCCCCCCCCC)CC2(C)C)C(C)(C)C1` the value was “inactive”; for `O=C(Nc1ccc(Br)cc1)c1cc(Br)c(Br)s1`, “inactive”; for `Cc1ccc(S(=O)(=O)NC(=O)N[C@@H](C)Cc2ccccc2)cc1`, “inactive”.
In the case of `O=C(O)c1cc(N=Nc2ccc(O)c(C(=O)O)c2)ccc1O`, the Potency entry is “inactive”.

The values are drawn from PubChem BioAssay (Tox21).
